The list is not random: actives were taken first. Their share in the collection is about 22%.
Pf growth 96h – Primary qHTS for delayed death inhibitors of the malarial parasite plastid, 96 hour incubation | actives 6.9% (n = 320,000) | P. falciparum luciferase reporter growth, 96 h | AID 504834, 2011 | Potency, µM (top dose mostly 28.7 µM), inactives show at the highest dose activity change, negative = inhibition, actives largely listed as inhibitors; note: potency is the fitted concentration of half-maximal effect; % is set by controls: 0 for no effect and ±100 for the full control effect
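P. falciparum expressing integrated firefly luciferase, in erythrocytes at 2% hematocrit, 0.05% parasitemia, incubated with compounds 96 h at 37 C, 5% CO2. Growth inhibition read as loss of luminescence; two-generation exposure targets delayed-death apicoplast inhibitors.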
Shiga toxin inh – A qHTS for Small Molecule Inhibitors of Shiga Toxin. Vero cells, Shiga toxin protein synthesis inhibition reporter. inhibition, % at 38.7 µM. actives 9.2% (n = 290,000). AID 2315, 2010; in the data active = inhibition mostly above about 28%, no sharp cut-off; inactive = mostly below about 43%; note: 0% is about no effect
CHX counter – Cycloheximide Counterscreen for Small Molecule Inhibitors of Shiga Toxin | cell reporter, cycloheximide protein synthesis inhibition counterscreen | max response, % | actives 12% (n = 300,000); in the data active = max response mostly above about 13%, no sharp cut-off; inactive = mostly below about 14%; note: read at 38.3 µM for the half of the compounds with a filed dose; 0% is about no effect
LmPK inhibitor – qHTS Assay for Inhibitors of Leishmania Mexicana Pyruvate Kinase (LmPK). Potency, µM (titrated, usually from 57.5 µM), for inactives: at the top dose activity change, negative = inhibition, hits mostly inhibitors. actives 0.37% (n = 290,000). AID 1721, 2009. purified LmPK, Kinase-Glo ATP luminescence, 1 h; note: potency is the fitted concentration of half-maximal effect; % is set by controls: 0 for no effect and ±100 for the full control effect
Target sequence (Q27686 whole entry, looked up): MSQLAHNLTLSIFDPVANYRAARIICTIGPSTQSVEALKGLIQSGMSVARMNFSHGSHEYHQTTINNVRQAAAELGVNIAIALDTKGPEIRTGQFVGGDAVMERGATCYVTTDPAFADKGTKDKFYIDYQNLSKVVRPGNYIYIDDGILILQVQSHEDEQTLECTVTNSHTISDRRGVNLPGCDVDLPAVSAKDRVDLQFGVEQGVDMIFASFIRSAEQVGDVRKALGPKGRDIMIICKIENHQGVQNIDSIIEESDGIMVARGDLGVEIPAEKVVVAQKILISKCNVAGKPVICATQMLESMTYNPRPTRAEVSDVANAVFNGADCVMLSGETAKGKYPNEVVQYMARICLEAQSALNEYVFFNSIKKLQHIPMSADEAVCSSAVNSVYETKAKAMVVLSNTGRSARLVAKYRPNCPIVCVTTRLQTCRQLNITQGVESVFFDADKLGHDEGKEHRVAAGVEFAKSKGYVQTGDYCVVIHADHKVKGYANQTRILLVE
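Purified LmPK (0.1 nM) converted ADP (0.1 mM) to ATP with PEP (0.5 mM) in imidazole buffer pH 7.2 with KCl and MgCl2, 1 h at room temperature. ATP was read by Kinase-Glo luminescence; data normalized to uninhibited and no-enzyme controls.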
Pf growth 48h – Primary qHTS for delayed death inhibitors of the malarial parasite plastid, 48 hour incubation; Potency, µM (doses to about 28.7 µM), for the others: top-dose activity change, negative = inhibition, hits mostly inhibitors; actives 5.9% (n = 310,000); P. falciparum luciferase growth in erythrocytes, 48 h; note: potency is the fitted concentration of half-maximal effect; % is set by controls: 0 for no effect and ±100 for the full control effect
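Cell-based growth assay: transgenic P. falciparum expressing firefly luciferase, cultured in red cells within RPMI 1640 containing 0.5% w/v Albumax, 24 mM bicarbonate and gentamycin. A drop in luciferase activity indicates inhibition.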
The depositor's hits bear a star; i = inactive; ? = inconclusive; nt = no result given; [ ] = another dose, or the depositor's remark. Unless noted, calls come from the whole dose curve; as a rule, active = well fitted inhibition curve with a large enough effect; inconclusive = small, poorly fitted or top-dose-only effect, or another doubt; inactive = no such curve, though single readings can be large or run the other way.

SMILES	Pf growth 96h	Shiga toxin inh	CHX counter	LmPK inhibitor	Pf growth 48h
COc1ccc(CC(=O)Nc2nc(-c3ccncc3)cs2)cc1	13.1µM*	-12.6	5.2	-4.7%	?
COc1ccc(C(C)=O)cc1CSc1ccc(S(=O)(=O)N2CCCCC2)cn1	-11.8%	nt	nt	nt	?
Cc1nc2oc3c(NCc4ccccc4)ncnc3c2c2c1COC(C)(C)C2	?	-12.8	-2.1	4.5%	11.7µM*
CC(=O)COc1ncn(-c2ccccc2)n1	?	15.7	10.0	-1.6%	1.7%
Cc1nc2ccc(Cl)cc2c(-c2ccccc2F)c1CC(=O)O	16.0%	3.5	-0.6	4.7%	-4.8%
CCOc1cc(NC(=S)Nc2ccccc2)c(OCC)cc1NC(=O)c1ccccc1	8.28µM*	-8.6	-3.4	-0.7%	?
CCS(=O)(=O)c1nc2ccccc2n1CC(=O)N1CCCCC1	10.4µM*	-2.3	10.2	1.2%	-8.6%
O=C(O)c1ccccc1C(=O)OCCCCOC(=O)c1ccccc1C(=O)O	14.7µM*	-9.5	1.6	5.4%	-5.2%
N#C/C(=C\c1ccc[nH]1)C(=O)N1CCCCC1	16.7%	13.2	8.5	1.0%	?
COC(=O)c1cc(-c2ccc(OC)cc2)on1	?	12.4	-2.7	-2.8%	0.0%
CCOc1ccc(-c2nnn(CCC#N)n2)cc1OC	28.2%	21.5	7.0	-3.3%	12.6%
CCc1ccccc1NC(=O)Nc1ccsc1C(=O)OC	275.1%	27.6	12.8	5.8%	-12.1%
CC(C)(Oc1ccc(Cl)cc1)C(=O)Nc1ccc(S(=O)(=O)Nc2ncccn2)cc1	3.0%	-6.1	-5.2	-0.2%	9.4%
CC1=CC(C)(C)N(S(=O)(=O)c2ccc(C)cc2)c2ccccc21	10.4µM*	-14.3	-6.9	-6.0%	nt
Cc1nc2cc(NC(=O)NCc3ccco3)ccc2n1C	nt	85.4*	41.3*	6.6%	138.9%
COc1ccc(/C=C(\C#N)C(=O)Nc2cccc(C)n2)cc1	11.6%	35.5*	25.4*	-4.6%	31.3%
COc1ccc(NC(=O)COC(=O)CCC(=O)c2cccs2)cc1OC	5.1%	nt	nt	nt	-4.9%
CC(=O)Nc1ccc(C(=O)OCC(=O)/C(C#N)=C(\C)N)cc1	46.5%	16.4	25.0*	12.3%	38.0%
COc1ccc(CN(CCC(c2ccc(F)cc2)C2CCOC(C)(C)C2)C(=O)c2ccco2)cc1 (configuration not stated)	?	1.2	0.5	-7.3%	9.28µM*
COc1ccc(C2C(C(=O)N3CCN(c4ccccn4)CC3)CC(=O)N2c2ccc(OC)cc2)cc1 (configuration not stated)	9.6%	-11.1	-3.0	0.2%	4.65µM*
Cc1nnc(-c2cnn(C)c2N)n1CCCN1CCOCC1	32.2%	-9.3	14.9	-4.4%	?
COC(=O)c1sc(C(C)(C)C)cc1CS(=O)(=O)c1ccccn1	13.1µM*	-1.9	-1.7	-18.9%	?
O=C(O/N=C1\CCCc2ccccc21)c1ccc(F)cc1	56.9%	21.4*	16.0*	-28.9%	72.7%
FC(F)(F)c1nc2cc3nc4ccccc4[nH]c3cc2n1	73.0%	68.7*	38.6*	?	16.9%
Cc1nc2ccc3nc(NC(=O)c4ccc5c(c4)OCCO5)sc3c2s1	nt	-12.7	12.2*	-2.6%	77.9%
SMILES	Pf growth 96h	Shiga toxin inh	CHX counter	LmPK inhibitor	Pf growth 48h
COC(=O)C(NC(=O)c1ccccc1C)(Nc1ncc(S(=O)(=O)c2ccc([N+](=O)[O-])cc2)s1)C(F)(F)F (configuration not stated)	4.15µM*	4.8	-2.0	5.5%	11.7µM*
CCCC(=O)N/C(N)=N/c1nc(C)c2cc(C)ccc2n1	2.62µM*	13.1	-1.4	1.0%	2.62µM*
CCc1ccccc1NC(=O)CSc1nc2ccccc2nc1N1CCOCC1	27.5%	-8.6	-1.9	-8.8%	?
COc1ccc(C(=O)O)cc1S(=O)(=O)Nc1ccccc1Cc1ccccc1	-4.3%	-15.6	-7.3	2.0%	29.5%
CCOC(=O)CC(=O)Nc1cc(Cl)ccc1O	11.7µM*	-7.1	4.7	-11.6%	15.0%
CSc1nnc2c3cc(C)ccc3n(Cc3ccccc3)c2n1	nt	15.6	1.3	3.0%	-11.5%
NC(=S)Nc1cnc2ccccc2c1	48.3%	55.5*	26.9*	2.8%	56.9%
Cn1c(CCNC(=O)c2ccco2)nc2cc([N+](=O)[O-])ccc21	2.62µM*	-32.5	-1.1	-8.0%	7.6%
COCCN1CCN(Cc2nc(Cc3ccc(OC)c(OC)c3)no2)CC1	-20.0%	-4.0	-2.5	0.5%	5.5%

Assay outcomes from PubChem BioAssay.
